DENV2 CPE: inhibitors of DENV2 cytopathic effect; DENV2-infected cells, cytopathic effect rescue, plate reader; CPE inhibition, % at 9.99 µM; 350,000 compounds, 1.7% hits; AID 651640; in the data active = CPE inhibition above about 20%, passing the limit was not always enough; inconclusive = no clear call, values can overlap the other calls; tested in BHK-21 cells
FGF22 binding: shifts melting point of recombinant human FGF22; recombinant FGF22 thermal shift, SYPRO orange fluorescence; percent of sucrose octasulfate shift, DMSO zero; Q9HCT0; activity (Tm shift, normalised), % at 9.99 µM; 340,000 compounds, 1.5% hits;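 active = mean Tm shift, scaled 0 neutral to 100 positive control, at about 1.3% or above, every replicate too, limit read from the data; inconclusive = no clear call, values can overlap the other calls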
Target sequence (Q9HCT0 whole entry, looked up): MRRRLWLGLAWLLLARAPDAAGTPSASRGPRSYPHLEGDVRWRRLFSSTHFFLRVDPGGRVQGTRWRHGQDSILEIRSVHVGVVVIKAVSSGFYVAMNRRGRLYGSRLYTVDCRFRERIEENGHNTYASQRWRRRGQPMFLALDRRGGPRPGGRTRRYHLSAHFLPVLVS
RAD52 anneal inh: RAD52 (human) annealing inhibition; recombinant RAD52 DNA annealing, FRET fluorescence; AID 651710; inhibition, % at 18.7 µM; P43351; 360,000 compounds, 0.46% hits;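 active = every replicate showing at least 50% inhibition; inconclusive = mean inhibition at least 50% but not in every replicate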
Target sequence (P43351 whole entry, looked up): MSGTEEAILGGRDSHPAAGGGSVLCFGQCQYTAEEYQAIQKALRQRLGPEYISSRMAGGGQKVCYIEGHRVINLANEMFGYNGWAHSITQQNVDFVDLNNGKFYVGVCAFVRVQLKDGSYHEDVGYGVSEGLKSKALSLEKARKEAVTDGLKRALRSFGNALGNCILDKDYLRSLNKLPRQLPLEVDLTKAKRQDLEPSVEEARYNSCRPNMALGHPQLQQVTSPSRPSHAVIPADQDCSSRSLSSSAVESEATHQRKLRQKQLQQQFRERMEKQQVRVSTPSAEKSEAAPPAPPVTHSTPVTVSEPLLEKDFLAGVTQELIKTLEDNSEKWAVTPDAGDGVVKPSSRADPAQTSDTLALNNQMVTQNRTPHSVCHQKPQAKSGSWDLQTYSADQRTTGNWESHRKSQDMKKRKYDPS
ERAP1 HTS inh: blocks human ERAP1 aminopeptidase activity | AID 652197 | recombinant ERAP1, Leu-AMC fluorescence, 60 min | inhibition, % at 10.7 µM | Q9NZ08 | 340,000 compounds, 0.15% hits;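 active = mean replicate inhibition of at least 30%, or all replicates individually reaching that 30% level; inactive = mean below 30% and not every replicate reaching it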
MLL AF4-AF9 inh: blocks AF4 peptide binding to human AF9; P42568; AlphaScreen, biotin-AF4 peptide binding to FLAG-AF9; inhibition, % at 10 µM; 350,000 compounds, 0.47% hits;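 active = every replicate reaching a set inhibition limit, whatever the replicate mean, cut at about 25% in these data; inconclusive = mean inhibition reaches that limit but some replicates miss it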
Each line names hits and unclear results; the compound was inactive in the other large screens; ! = not active in a repeat. Only some compounds are listed: those with a hit (about 4% of all), similar ones and a draw of the others.

CC(=O)NC(c1ccc(C)cc1)c1cc(Cl)c2cccnc2c1O (centres undefined)	none
CCCC[n+]1c(C)sc2cc(OC)ccc21	ERAP1 HTS inh 35
N#CCCc1cccc(CCC#N)c1	DENV2 CPE 120
O=C(C1CCCCC1)N1[C@@H]2CN(S(=O)(=O)c3ccccc3)c3ccccc3[C@@H]2[C@@H]1CO	none
COc1ccccc1NC1=C(NC(C)=O)C(=O)c2ccccc2C1=O	none (no result: DENV2 CPE)
COc1ccc2c3c([nH]c2c1)[C@@H](CO)N(C(=O)c1cccnc1)CC31CN(C(=O)c2cccnc2)C1	none
COc1ccc(N2CCN(C(c3cccs3)C(C)NC(=O)c3ccc4c(c3)OCO4)CC2)cc1 (centres undefined)	FGF22 binding 43
CCC(=O)N1[C@@H]2c3ccc(-c4cccnc4)c(=O)n3C[C@H]1[C@H](CO)[C@H]2C(=O)NC1CCC1	none
CC[C@]12c3[nH]c4ccccc4c3CCN1C(=O)C(CC(=O)NCCc1ccccn1)C[C@@H]2C(=O)N1CCN(C(=O)c2ccco2)CC1 (some centres undefined)	none
Cc1cccc(C)c1NC(=O)C1(C)CSCC(=O)N1Cc1cccc(F)c1 (centres undefined)	none (no result: ERAP1 HTS inh)
Cc1noc(C)c1NC(=O)N(C)C[C@H]1Oc2ncc(C#CC(C)C)cc2C(=O)N([C@@H](C)CO)C[C@@H]1C	none
CCCNC(=O)N1[C@H](C#N)[C@H](c2ccc(-c3cccc(OC)c3)cc2)[C@H]1CO	DENV2 CPE 58.4
C[C@@H]1CN([C@H](C)CO)S(=O)(=O)c2ccc(C#Cc3ccccc3)cc2O[C@@H]1CN(C)C(=O)CN(C)C	DENV2 CPE 39.8!, RAD52 anneal inh 67.8
Cc1ccc(S(=O)(=O)Oc2ccccc2-c2ccccc2)cc1	FGF22 binding 43.2
C=CC#CC[N+]1(CC#Cc2ccccc2)CCOCC1	RAD52 anneal inh 74.3, MLL AF4-AF9 inh 97.2
NC(=O)NCC#Cc1ccc2c(c1)[C@]1(C(=O)N2)[C@H](c2ccccc2OCCO)N2[C@H](c3ccccc3)[C@H](c3ccccc3)OC(=O)[C@H]2[C@@H]1C(=O)N1CCCCCCC1	none
Cc1cccc(N(CC(=O)NC2CC2)S(=O)(=O)c2ccc(Cl)cc2)c1	DENV2 CPE 49.6
CN1c2ccc(-c3ccccc3F)cc2[C@@H]2[C@@H](CCN2S(=O)(=O)c2ccccc2)[C@@H]1CO	none
O=C(O)C[C@H]1C=C[C@@H](NC(=O)CCN2CCCCC2)[C@@H](CO)O1	DENV2 CPE 97 (no result: FGF22 binding)
O=C(C[C@@H]1C[C@@H]2c3cc(NC(=O)Cc4ccncc4)ccc3O[C@@H]2[C@H](CO)O1)NCC1CC1	none
CC(C)NC(=O)N(C)C[C@@H]1Oc2ccc(NS(C)(=O)=O)cc2C(=O)N([C@@H](C)CO)C[C@@H]1C	DENV2 CPE 20 (no result: FGF22 binding)
COC(=O)[C@]12CCCCC=C1N(Cc1ccc(Cl)cc1Cl)C(=O)[C@H](CC(=O)NCc1cccc(C(F)(F)F)c1)C2	FGF22 binding 1.5
CC[n+]1c(C)sc2c3ccsc3ccc21	FGF22 binding 43.3
CC(NC(=O)Nc1ccc(Cl)cc1)C1CCCO1 (centres undefined)	FGF22 binding 42.9
O=C(C[C@H]1CC[C@H]2[C@@H](COC[C@@H](O)CN2S(=O)(=O)c2ccccc2Cl)O1)NCc1ccccc1Cl	DENV2 CPE 73
C=C(C)C(=O)N1CC2(CC(c3cccc(NC(=O)/C=C\C)c3)=NO2)C[C@H]1C(N)=O (some centres undefined)	DENV2 CPE 127.6
C[C@H]1CN([C@@H](C)CO)S(=O)(=O)c2ccc(C#Cc3ccccc3)cc2O[C@@H]1CN(C)C(=O)CN(C)C	none
Cc1ccc2c(c1)nc(-n1nc(C)cc1C)c1nnnn12	FGF22 binding 42.9 (no result: DENV2 CPE)
O=C(NC(c1ccc(F)cc1)c1ccc2ccccc2n1)C1CCN(Cc2ccc3ccccc3n2)CC1 (centres undefined)	none
COc1ccc2c3c([nH]c2c1)[C@@H](CO)N(C(C)=O)CC31CN(Cc2ccccc2Cl)C1	MLL AF4-AF9 inh 29 (no result: FGF22 binding)
CC(C)[C@H](NC(=O)c1cccs1)C(=O)N1CCC[C@H]1C(=O)NCc1ccccc1	DENV2 CPE 26 (no result: MLL AF4-AF9 inh)
O=C(C[C@H]1CC[C@H]2[C@@H](COC[C@@H](O)CN2C(=O)c2ccc(F)cc2)O1)NCCCN1CCOCC1	DENV2 CPE 20
CC(=O)NC(c1cc(Cl)c2cccnc2c1O)C1CC1 (centres undefined)	none (no result: DENV2 CPE)
CC1CCCN(C(C(=O)Nc2ccc3c(c2)OCO3)c2ccccc2)C1 (centres undefined)	none (no result: ERAP1 HTS inh)
CCCCCCCCN1C(=O)[C@H](CC(=O)NCc2cccs2)C[C@@]2(C(=O)OCC)CCCC=C12	none
N#Cc1ccc(-c2ccc([C@H]3[C@H](CO)N4CCCCN(C(=O)Nc5ccc(F)cc5)C[C@@H]34)cc2)cc1	DENV2 CPE 49
C[C@@H]1CN([C@H](C)CO)C(=O)c2cc(NC(=O)Nc3cccc4ccccc34)ccc2O[C@@H](C)CCCCO[C@H]1CN(C)C(=O)C1CCCCC1	none
O=[N+]([O-])c1ccc(/C=N\N2CCN(Cc3ccccc3Cl)CC2)cc1	none
CCCCCCCC[n+]1cccc2c3ccccc3ccc21	none
CN(C(=O)c1cccc(NC(=O)Cc2ccc(NC(=O)C3CCN(C(=O)c4ccccc4)CC3)cc2)c1)C1CCC1	none
Cc1cccc(NC(=O)COC(=O)c2ccccc2SCC(=O)N2CCCC2)c1	FGF22 binding 28.3
CCCCn1nc(C(=O)Nc2ccc(-n3cnnn3)cc2)c2ccccc2c1=O	DENV2 CPE 57.3
Cc1noc(C)c1S(=O)(=O)N(C)C[C@@H]1OCCCC[C@@H](C)Oc2ccc(NS(=O)(=O)c3ccc(Cl)cc3)cc2C(=O)N([C@@H](C)CO)C[C@H]1C	DENV2 CPE 35.7
C[C@H]1CN([C@@H](C)CO)S(=O)(=O)c2ccc(C#Cc3ccncc3)cc2O[C@H]1CN(C)C(=O)C1CCC1	none
COc1ccccc1CNC(=O)C(=O)Nc1ccc(C(=O)N2CCC(C)CC2)cc1	DENV2 CPE 65, MLL AF4-AF9 inh inconclusive
CCCC#Cc1ccc2c(c1)[C@@H]1[C@@H](CCN1S(=O)(=O)c1ccccc1F)[C@@H](CO)N2	none (no result: FGF22 binding)
Cc1ccc(NC(=O)CSCC(=O)Nc2ccc(S(=O)(=O)N3CCOCC3)cc2)cc1	none
COc1cccc(-c2ccc3c(c2)[C@H]2[C@H](CCN2C(=O)Nc2ccccc2OC)[C@@H](CO)N3C)c1	none
COc1cccc2cccc(/C=N/n3cnnc3)c12	FGF22 binding 43
COc1ccc(NC(=O)Nc2ccc3c(c2)C(=O)N([C@@H](C)CO)C[C@H](C)[C@H](CN(C)Cc2ccccc2)OCCCC[C@@H](C)O3)cc1	RAD52 anneal inh 60.3
CN(C)CCCNC(=O)[C@H]1[C@H](CO)[C@H]2Cn3c(ccc(C4=CCCCC4)c3=O)[C@@H]1N2Cc1cocn1	none
Cc1cccc(C)c1NC(=O)CN1CCN(C(=O)CN2C(=O)NC3(CCCCC3C)C2=O)CC1 (centres undefined)	DENV2 CPE 25
CNS(=O)(=O)c1ccc2nc(NC(=O)/C=C/c3ccco3)sc2c1	FGF22 binding 43.2
Cn1c(N)c(C(=O)COC(=O)c2cccnc2Cl)c(=O)n(C)c1=O	none (no result: DENV2 CPE)
COCCN(C(=O)/C=C/c1ccccc1)c1c(N)n(Cc2ccccc2)c(=O)[nH]c1=O	FGF22 binding 43

Screens: PubChem, Broad Institute
